Measured values taken from PubChem BioAssay AID1117319 (Southern Research Institute, 2015).
Several values for one entry are separate records, joined by “and”; a condition that tells them apart may be missing. Equal values may be shown once. Among all 260,000 compounds or so, about 1,500 (0.58%) were called active. Inconclusive results (about 5%) are left out. Only a sample is shown. Potency and affinity values are given separately. Values without a mark were called inactive.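 The calls were made as follows: active = inhibition above a set limit at one or more doses, reproduced on every date tested; inconclusive = results disagree between test dates, or hit never tested in dose response; inactive = the rest.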

These compounds were tested against Virion infectivity factor (Human immunodeficiency virus type 1 group M subtype B (isolate BH10)) + Virion infectivity factor (Human immunodeficiency virus type 1 group M subtype B (isolate BRU/LAI)) + Virion infectivity factor (Human immunodeficiency virus type 1 group M subtype B (isolate PCV12)) + Virion infectivity factor (Human immunodeficiency virus type 1 group M subtype B (isolate HXB2)) + DNA dC->dU-editing enzyme APOBEC-3G (Homo sapiens) (UniProt P69720+P69721+P69722+P69723+Q9HC16) (assay: HIV-1 Vif–A3G interaction blockers – biochemical, TR-FRET, GST-Vif 1-94, biotin-A3G peptide, dose response retest, primary screen (AID 1117319;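 also: Vif residues 1-94 fused to GST binding biotinylated APOBEC3G peptide 110-148; 0% = full assay without inhibitor and 100% = GST in place of GST-Vif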)). Details: TR-FRET GST-Vif / biotin-A3G peptide binding; hits give high values.
In the case of `CC(=O)c1ccc(NC(=O)c2cnn3ccccc23)cc1`, the inhibition is reported as 1.77%. `CSc1cccc(NC(=O)c2cnn3ccccc23)c1` was tested, and the inhibition was 1.6%. Compound `COc1ccc(N2CCN(C(=O)CSc3ncn[nH]3)CC2)cc1` has an inhibition of 7.54%. For `COc1ccc(-n2nnnc2/C=C/Nc2cc(C(F)(F)F)ccc2OC)cc1`, the inhibition was -7.87%. `C=C(C1=CCN(S(=O)C(C)(C)C)[C@H]1CCO)c1ccccc1` (some centres undefined) gave an inhibition of -5.4%. Work on `Cc1nc2nc(C)c(CCC(=O)N3CCN(c4ccccn4)CC3)c(C)n2n1` yielded an inhibition of 8.31%. `Cc1nc2cc(-c3ccccc3)nn2c(C)c1CCC(=O)N1CCN(c2ccccc2)CC1` showed an inhibition of -3.02%. Work on `Cc1ccc(/C=N/n2cnc3sc4c(c3c2=O)CCCC4)o1` yielded an inhibition of 8.22%. `CCN(C(=S)Nc1cccnc1)c1ccccc1` gave an inhibition of -9.76%. Work on `CC(C)N(C(=S)Nc1cccnc1)c1ccccc1` yielded an inhibition of 4.04%. With `O=[N+]([O-])c1ccccc1N/N=C/c1ccc2c(c1)OCO2` the inhibition was 26.8%. In the case of `Cc1c(-c2ccccc2)nc2ccccc2c1C(=O)NCc1cccs1`, the inhibition is reported as 10.6%. Compound `Cc1ccc(NC(=O)c2cc3nc(C)cc(C)n3n2)cc1` has an inhibition of 3.27%. Work on `COc1cc(NC(=O)c2cnn3c(C)cc(C)nc23)c(OC)cc1Cl` yielded an inhibition of 0.24%. Work on `COc1cc(C2c3c([nH]c(=O)[nH]c3=O)Nc3ccc4ccccc4c32)cc(OC)c1OC` (centres undefined) yielded an inhibition of 1.71%. With `CCC(=O)N(c1nnc(SCC(=O)Nc2sccc2C(N)=O)s1)C1CC1` the inhibition was 4.16%. In the case of `CCN(CC)C(=O)c1ccc(-c2ccccc2)cc1`, the inhibition is reported as 3.81%. `O=C(O)CCC(=O)Nc1ccc(C(=O)OC2CCCCC2)cc1` showed an inhibition of 9.06%. `Fc1ccc2c(c1)C1C=CCC1C(c1cc3c(cc1Br)OCO3)N2` (centres undefined) gave an inhibition of 1.91%. `CCN(CC)C(=O)c1ccc(C)c(Br)c1` showed an inhibition of -4.6%. Work on `CCOC(=O)c1ccc2c(c1)C(=O)N(C1CCCCC1)C2=O` yielded an inhibition of 6.81%. `O=C(OC1CCCCC1)c1ccc(NC(=O)C2CCCCC2)cc1` gave an inhibition of 2.8%. `CCOC(=O)c1ccc2nc(C)c3c(c2c1)OC(C)C3` (centres undefined) gave an inhibition of -3.24%. `O=C1CN(C(=O)c2c(F)cccc2F)C(c2ccccc2)c2cc(Br)ccc2N1` (centres undefined) was tested, and the inhibition was -0.06%. Work on `CN1CC(=O)N(CC(=O)Nc2ccc(N3CCOCC3)cc2)C1=O` yielded an inhibition of -19.5%. Work on `O=C1OC(Cc2ccccc2)(c2ccccc2)c2ccccc21` (centres undefined) yielded an inhibition of 3.92%. Work on `CN(C(=O)Cn1nnc(-c2cccnc2)n1)C1CCCCC1` yielded an inhibition of 8.32%. For `CCOP(=O)(OCC)C(NC(=O)Nc1ccc(C)c(Cl)c1)c1ccccc1` (centres undefined), the inhibition was 1.69%. With `COc1cc(/C=N/N=C(\N)c2nonc2N)cc(OC)c1O` the inhibition was 16.4%. `CCCc1nn2c(=O)cc(O)nc2s1` showed an inhibition of 3.77%. For `CCCNc1nc(C)c(C(C)=O)cc1C#N`, the inhibition was 29.1%. `Cc1nn(C)c(Oc2cccc(C(F)(F)F)c2)c1C#N` gave an inhibition of 1.09%. In the case of `CNc1nc(C)c(C(=O)c2ccc(Cl)cc2)s1`, the inhibition is reported as -4.16%. Work on `CCC(NC(=O)c1ccccc1NC(=O)c1ccc(C)cc1)C(=O)O` (centres undefined) yielded an inhibition of 2.64%. With `Cc1ccc2c(c1)C(c1ccccc1)N(C(=O)C(C)C)CC(=O)N2` (centres undefined) the inhibition was 1.62%. `Cc1ccc2c(c1)C(c1ccc(F)cc1)N(C(=O)C1CC1)CC(=O)N2` (centres undefined) gave an inhibition of -2.57%. With `CC(=O)c1ccc(N2CCC(C(=O)O)CC2)cc1` the inhibition was 6.29%. With `CC(=O)c1ccc2c(c1)CCN2` the inhibition was 9.69%. Compound `COC(=O)c1cc(=O)nc2scc(C)n12` has an inhibition of 5.72%. `C=C1[C@@H](C)C2[C@H](Cc3ccccc3)NC(=O)[C@]23OC(=O)CC[C@H](O)CCC[C@H](C)C/C=C/[C@H]3[C@@H]1O` (some centres undefined) gave an inhibition of 6.17%. For `CC(C)OP(=O)(c1ccc(N(C)C)cc1)C(O)c1ccc(N(C)C)cc1` (centres undefined), the inhibition was -8.7%. In the case of `CC(C)COP(=O)(OCC(C)C)C(O)c1ccc(N(C)C)cc1` (centres undefined), the inhibition is reported as 12.4%. `O=C(O)c1ccc2c(c1)C(=O)N(c1cccc(S(=O)(=O)Nc3cccc(C(F)(F)F)c3)c1)C2=O` gave an inhibition of 25.9%. `CCOC(=O)C1=C(C)N=C2SC(C(=O)OC)=CC(=O)N2C1c1cccc(OC)c1` (centres undefined) showed an inhibition of 0.81%. `CCOC(=O)C1=C(C)N=C2SC(C(=O)OC)=CC(=O)N2C1c1ccc(OC)cc1` (centres undefined) showed an inhibition of 7.8%. `N#Cc1ccc(N2CCCNCC2)nc1` gave an inhibition of -3.01%. Work on `COc1ccc2oc(C(=O)N3CCCc4ccccc43)c(C)c2c1` yielded an inhibition of 0.82%. With `CC1CCC(NC(=O)C2CCN(c3nc4ccccc4s3)CC2)CC1` (centres undefined) the inhibition was 7.57%. Work on `CN(C)c1ccc(CN2CCCCCC2)cc1` yielded an inhibition of 8.55%. Work on `CC1CCCCN1Cc1ccc(N)cc1` (centres undefined) yielded an inhibition of -2.03%. In the case of `COc1ccc(C2NC(Cc3ccccc3)(C(=O)O)C3C(=O)N(c4ccccc4OC)C(=O)C23)cc1` (centres undefined), the inhibition is reported as -0.26%. For `CCOC(=O)c1cnc2nc(SC)nn2c1N`, the inhibition was 4.24%. `C=CCn1c(Sc2nnc(C)s2)nc2c1c(=O)[nH]c(=O)n2C` showed an inhibition of 3.94%. In the case of `C=CCn1c(N2CCOCC2)nc2c1c(=O)[nH]c(=O)n2C`, the inhibition is reported as 1.7%. For `COCCn1c(Sc2nc(C)cs2)nc2c1c(=O)[nH]c(=O)n2C`, the inhibition was -3.29%. Compound `C=CCn1c(N2CCCC2)nc2c1c(=O)[nH]c(=O)n2C` has an inhibition of -1.68%. `CC(=O)Nc1ccc(NC(=S)NC(=O)C2CC2)cc1` was tested, and the inhibition was 0.52%. For `CC(=O)Nc1ccc(NC(=O)CN2CCN(c3ccccn3)CC2)cc1`, the inhibition was -2.22%. With `Cn1nc(C(=O)Nc2ccccc2N2CCCC2)c2ccccc2c1=O` the inhibition was 1.83%. Compound `Cc1ccc(/C=c2\sc3nc(-c4cccnc4)nn3c2=O)cc1` has an inhibition of 8.43%. In the case of `COc1cccc(/C=c2\sc3nc(-c4cccs4)nn3c2=O)c1OC`, the inhibition is reported as 21.5%. With `COc1ccccc1/C=c1\sc2nc(-c3ccco3)nn2c1=O` the inhibition was 31.4%. Compound `CCCOc1ccc(/C=c2\sc3ncnn3c2=O)cc1` has an inhibition of 3.82%. With `COc1ccccc1/C=C/C=c1\sc2nc(=O)c(Cc3ccccc3)nn2c1=O` the inhibition was 26.2%. For `CCCOc1ccc(/C=c2\sc3nc(-c4ccco4)nn3c2=O)cc1OCC`, the inhibition was 8.17%. For `O=c1nc2s/c(=C\c3ccco3)c(=O)n2nc1Cc1ccc(F)cc1`, the inhibition was 23.6% and -1.42%. `COc1ccc(OC)c(/C=c2\sc3nc(-c4cccs4)nn3c2=O)c1` showed an inhibition of 10.3%. With `COc1ccc(/C=C2\S/C(=N/S(=O)(=O)c3cccs3)NC2=O)cc1` the inhibition was 7.65%. `CCCNC(=O)CN1C(=O)NC(CCc2ccccc2)C1=O` (centres undefined) showed an inhibition of -6.24%. Compound `NC(=O)c1cc(S(=O)(=O)NCCCc2ccccc2)cs1` has an inhibition of 3.6%. In the case of `COc1ccc(Nc2nc(C)cc(=O)[nH]2)c(OC)c1`, the inhibition is reported as 10.4%. In the case of `CCOC(=O)C1=C(N)OC2=C(C(=O)CCC2)C1c1cccs1` (centres undefined), the inhibition is reported as 1.36%. `COC(=O)C1=C(N)OC2=C(C(=O)CC(C)(C)C2)C1c1cccs1` (centres undefined) showed an inhibition of 12.5%. `Oc1ccccc1/C=N/Nc1ccccc1` showed an inhibition of 3.4%. With `Oc1ccccc1C=NNC(=S)NN=Cc1ccccc1O` the inhibition was -0.1%. `O=C(C(=NNc1ccccc1)c1ccccc1)c1ccccc1` was tested, and the inhibition was -6.13%. Compound `COc1cc(/C=N/N=C(/C(=O)c2ccccc2)c2ccccc2)cc(OC)c1O` has an inhibition of 1.68%. Work on `O=C1C=CC(=O)N1CCCCCCCCCCN1C(=O)C=CC1=O` yielded an inhibition of -0.57%. In the case of `O=S(=O)(NC1CCCC1)c1ccc(F)cc1F`, the inhibition is reported as 21.1%. `COc1ccc(C(=O)NC(C)c2nnc(SCC(=O)Nc3nc(C)cs3)n2C)cc1` (centres undefined) showed an inhibition of 5.71%. Work on `COc1cc(NS(=O)(=O)c2ccc(NC(=O)/C=C/c3ccc([N+](=O)[O-])cc3)cc2)ncn1` yielded an inhibition of 7.89%. With `CN1C(=O)/C(=C/c2ccco2)SC1=Nc1ccc(N2CCOCC2)cc1` the inhibition was 25%. For `CN1C(=O)CSC1=Nc1cccc(C(=O)O)c1`, the inhibition was -5.13%. `CCCCn1c(N)c(N(CCC(C)C)C(=O)CSc2nnc(C)s2)c(=O)[nH]c1=O` gave an inhibition of 2.42%. In the case of `COc1ccc(N2CCN(c3ccc(C(N)=O)cc3[N+](=O)[O-])CC2)cc1`, the inhibition is reported as -3.87%. In the case of `CC(=O)c1ccc(N2CCN(c3ccc(C(N)=O)cc3[N+](=O)[O-])CC2)cc1`, the inhibition is reported as 15.8%. Work on `O=C(OCc1ccco1)c1cccnc1` yielded an inhibition of -2.16%. `Cc1ccc(Cc2c(-c3ccccc3)nc3cc(C)ccn23)cc1` was tested, and the inhibition was -4.74%. Compound `CCCC(=O)Nc1nnc(Sc2ccc(N(C)C)cc2)s1` has an inhibition of 2.88%. `CCC(=O)Nc1nnc(Sc2ccc(N(C)C)cc2)s1` gave an inhibition of 2.99%. Compound `COCCSc1nnc(NC(=O)COC)s1` has an inhibition of -0.26%. With `O=C1c2cccnc2C(Nc2cccc(F)c2)N1Cc1ccco1` (centres undefined) the inhibition was -1.27%. `O=C1c2cccnc2C(Nc2ccccc2Br)N1Cc1ccco1` (centres undefined) was tested, and the inhibition was 9.8%. Work on `Cc1cc(C(=O)COC(=O)c2ccc[nH]c2=O)c(C)n1C1CC1` yielded an inhibition of 13%. In the case of `NC(=S)NNC(=O)c1cc(C(F)(F)F)cc(C(F)(F)F)c1`, the inhibition is reported as 1.55%. `Cc1ccc2[nH]cc(S(=O)(=O)c3ccc(C(C)C)cc3)c(=O)c2c1` gave an inhibition of -10.1%. Work on `CN(Cc1ccno1)C(=O)CC1C(=O)NCCN1CC(c1ccccc1)c1ccccc1` (centres undefined) yielded an inhibition of -5.42%. `O=C1C2C3C=CC(C3)C2C(=O)N1CNc1ccccc1` (centres undefined) was tested, and the inhibition was 2.49%. In the case of `Cc1ccc(NCN2C(=O)C3C4C=CC(C4)C3C2=O)cc1` (centres undefined), the inhibition is reported as 6.77%.
